Results as given in PMC4336329 (PLoS ONE, 2015).
The campaign covered roughly 310,000 compounds. About 14,000 (4.5%) showed an effect of 50% or more. Effects have a minus sign here. Only a selection was taken, and strong results are over-represented in it overall.

Molecular target: human ether-à-go-go-related gene (hERG) potassium channel (human, UniProt Q12809)
Test: primary screen, population patch clamp on CHO cells stably expressing hERG; higher = less effect of the substance
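Also: peak tail current of the secondary pulse compared with the same well before compound.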

Chain of human ether-à-go-go-related gene (hERG) potassium channel (Q12809 whole entry, looked up): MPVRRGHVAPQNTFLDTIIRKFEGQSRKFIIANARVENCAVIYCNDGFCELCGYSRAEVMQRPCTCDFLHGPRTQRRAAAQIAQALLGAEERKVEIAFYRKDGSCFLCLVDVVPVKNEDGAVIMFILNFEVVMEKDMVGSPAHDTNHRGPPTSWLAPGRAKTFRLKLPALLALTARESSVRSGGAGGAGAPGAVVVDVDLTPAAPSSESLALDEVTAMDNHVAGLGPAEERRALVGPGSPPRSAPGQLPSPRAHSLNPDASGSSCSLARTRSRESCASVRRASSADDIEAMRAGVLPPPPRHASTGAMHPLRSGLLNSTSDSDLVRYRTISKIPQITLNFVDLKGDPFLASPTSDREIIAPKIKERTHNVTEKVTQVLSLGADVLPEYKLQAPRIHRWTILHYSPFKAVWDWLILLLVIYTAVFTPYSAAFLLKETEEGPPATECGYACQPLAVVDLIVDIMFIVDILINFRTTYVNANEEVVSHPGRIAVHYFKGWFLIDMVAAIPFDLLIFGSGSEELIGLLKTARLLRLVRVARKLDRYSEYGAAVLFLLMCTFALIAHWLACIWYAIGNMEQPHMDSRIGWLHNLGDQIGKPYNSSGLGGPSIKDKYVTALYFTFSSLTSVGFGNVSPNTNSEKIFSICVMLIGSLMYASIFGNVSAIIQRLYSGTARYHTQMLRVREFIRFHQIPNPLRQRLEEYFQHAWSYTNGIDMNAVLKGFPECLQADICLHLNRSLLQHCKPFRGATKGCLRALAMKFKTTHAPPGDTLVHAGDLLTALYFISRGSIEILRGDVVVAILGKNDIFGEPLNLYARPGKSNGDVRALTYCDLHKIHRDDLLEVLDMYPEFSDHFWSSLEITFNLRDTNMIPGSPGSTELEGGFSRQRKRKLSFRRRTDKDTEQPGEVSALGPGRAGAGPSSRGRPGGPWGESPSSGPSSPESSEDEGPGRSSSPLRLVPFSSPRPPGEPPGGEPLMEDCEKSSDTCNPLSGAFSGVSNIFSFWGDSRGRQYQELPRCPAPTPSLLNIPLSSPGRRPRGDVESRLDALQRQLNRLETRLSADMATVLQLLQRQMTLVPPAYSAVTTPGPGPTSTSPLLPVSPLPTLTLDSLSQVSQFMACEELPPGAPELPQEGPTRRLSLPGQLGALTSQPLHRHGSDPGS

| SMILES | hERG current change (%, negative = inhibition) at 10uM |
| --- | --- |
| Cc1cc(C)nc(/N=C(\N)Nc2ccc(OCCC(C)C)cc2)n1 | -71.8% |
| CCOCCCN1C(=O)C(=O)N(CC(=O)N2c3ccccc3NC(=O)CC2C)C1=O (centres unmarked) | 17.2% |
| O=C1CSC(c2cccnc2)N1c1ccccc1 (centres unmarked) | 13% |
| O=c1[nH]c2ccccc2c(O)c1-[n+]1ccccc1.[Cl-] | 22.5% |
| Cc1ccc(S(=O)(=O)c2nc(-c3cccs3)oc2NCCCN(C)C)cc1 | -67.8% |
| COc1ccc(NC(=O)N(Cc2cc3cc(OC)ccc3[nH]c2=O)CC2CCCO2)cc1 (centres unmarked) | -31.6% |
| CC(=Nc1ccc2c(c1)CCC2)c1c(O)n(C)c(=O)n(C)c1=O | -3.93% |
| COC(=O)CCC(=O)N1CCCC(N2CCN(c3ccc(OC)cc3)CC2)C1 (centres unmarked) | -1.47% |
| CC1=C(C)C(=O)N(C(C)CCc2ccccc2)C1=O (centres unmarked) | 4.9% |
| COc1cc(NC2c3ccccc3C(=O)N2Cc2ccccc2Cl)cc(OC)c1OC (centres unmarked) | -0.846% |
| Cc1cccn2c(=O)c(/C=C(\C#N)S(=O)(=O)c3ccc(Cl)cc3)c(N3CCC(C(N)=O)CC3)nc12 | -77.8% |
| O=C(NCC1CCCN(C(=O)CN2CCCCC2)C1)c1ccccc1Cl (centres unmarked) | 13% |
| C=CCN(CC(=O)NCc1ccc(F)cc1)C(=O)c1csnn1 | -18.2% |
| CCS(=O)(=O)N1CCN(C(=O)c2cccc3ccccc23)CC1 | 12.8% |
| Cc1ccc(N2CC(C(=O)N3CCC(C(=O)Nc4ccc(Br)cc4)CC3)CC2=O)cc1 (centres unmarked) | -64.2% |
| COc1ccc(N(C)S(=O)(=O)c2cccc(C(=O)NCC(c3cccs3)N(C)C)c2)cc1 (centres unmarked) | -52.3% |
| CCCCCNC(=O)C(C)Sc1ccc(Cl)cc1 (centres unmarked) | 10.9% |
| CC(=O)NCCC(=O)Nc1cc(S(=O)(=O)N2CCCCC2)ccc1Oc1ccccc1 | -64.9% |
| CCOc1ccc(-n2ccnc2SCC(=O)Nc2nnc(CC)s2)cc1 | -11.9% |
| CCNCc1cc(Br)c(OCC(=O)Nc2ccccc2)c(OC)c1.Cl | -19.8% |
| Cc1[nH]c(=O)[nH]c(=O)c1S(=O)(=O)Nc1ccc(F)cc1Cl | 17.1% |
| CC(=O)OC(C)C(=O)NS(=O)(=O)c1ccc(C)cc1 (centres unmarked) | 12.3% |
| CC/C(=N\NC(=O)Nc1ccccc1)c1c(O)n(Cc2ccccc2)c(=O)[nH]c1=O | 3.1% |
| COc1cccc(CNCCc2c[nH]c3ccccc23)c1OCc1ccccc1F.Cl | -55.8% |

| SMILES | hERG current change (%, negative = inhibition) at 10uM |
| --- | --- |
| CCn1c2ccccc2c2cc(NC(=O)c3cccc(OC)c3)ccc21 | 13.9% |
| COc1ccc(CCNC(=O)CSc2n[nH]c(N)n2)cc1OC | 30.1% |
| Cc1ccnn1CC(=O)N/N=C/c1ccc([N+](=O)[O-])s1 | -3.9% |
| NC(=O)c1ccccc1NC(=O)Nc1cccc(Cl)c1 | -8.62% |
| CN(C)CCNc1ccc(Cl)cc1[N+](=O)[O-] | -18.7% |
| CN1CCN(CCNC(=O)Cn2c(=O)c3cccn3c3ccc(F)cc32)CC1 | 14.1% |
| CC(=O)c1ccc(NC(=O)/C(=C\c2cccs2)NC(=O)c2ccco2)cc1 | 17.9% |
| Cc1ccc2c(CC(=O)NC3CCS(=O)(=O)C3)coc2c1C (centres unmarked) | 1.78% |
| CC(C)Sc1nc2ccccc2n2cnnc12 | -6.25% |
| CCN(CC(=O)NCc1cccs1)C(=O)c1ccc(-c2ccccc2F)o1 | -71.6% |
| COC(=O)c1cc(C)sc1NC(=O)CN1CCN(C(=O)C2CCCO2)CC1 (centres unmarked) | -34.7% |
| C=CCn1c(=O)c(C=Nc2cccnc2Cl)c(O)n(CCCC)c1=O | -5.65% |
| NC(=O)c1ccsc1NC(=O)CCS(=O)(=O)c1ccc(F)cc1 | -2.69% |
| CCCCN(C)CCCNC(=O)c1cn(CC)c2ccc(S(=O)(=O)N3CCOCC3)cc2c1=O | 10.3% |
| CCOC(=O)Nc1ccc2c(c1)N(C(=O)CCN(CC)CC)c1ccccc1CC2 | -50.3% |
| COC(=O)c1[nH]c2c(c1C)C(=O)CC(c1ccc(OC)cc1)C2 (centres unmarked) | 11% |
| CC(C)(CC(=O)O)CC(=O)N1CCN(c2nc3ccc(Cl)cc3s2)CC1 | 14.2% |
| CC1CC(C)CN(C(=O)C2CCCN(c3ncnc4c3nc3n4CCCCC3)C2)C1 (centres unmarked) | -35.8% |
| O=[N+]([O-])c1ccc(OCCn2cnc3ccccc32)cc1 | -68.1% |
| O=C(NC1CC1)C1=C[C@H](c2ccc(Br)cc2)C[C@H](OCc2ccc(CO)cc2)O1 | -71.1% |
| Cc1cccn2c(=O)c(/C=C(\C#N)C(=O)NCc3ccco3)c(N3CCC(C(N)=O)CC3)nc12 | -43% |
| COc1ccc(N(C)S(=O)(=O)c2ccc(Cl)c(C(=O)NCC(C)(C)N3CCOCC3)c2)cc1 | -41.5% |
| N/C(=N\OC(=O)c1cccc(Br)c1)c1ccc([N+](=O)[O-])cc1 | 17.7% |
| Oc1ccc2ccccc2c1-c1sc(Nc2ccccc2)n[n+]1-c1ccc(F)cc1.[Cl-] | -0.475% |

| SMILES | hERG current change (%, negative = inhibition) at 10uM |
| --- | --- |
| CN1CCC(=O)N([C@H](CN=[N+]=[N-])c2ccccc2)CC1 | 6.65% |
| Cc1ccc2nc(-c3cccnc3)cc(C(=O)N3CCN(c4ccc([N+](=O)[O-])cc4)CC3)c2c1 | -68.2% |
| O=C(CCCn1c(=O)oc2ccccc21)N1CCN(c2ccccn2)CC1 | -47.6% |
| CN1CCN(C(=O)/C(=C/c2ccc(F)cc2)c2ccsc2)CC1.Cl | -70.1% |
| CCc1ccc(OCC(=O)N2CCN=C2c2ccccc2)cc1 | -5.36% |
| COc1ccccc1NC(=O)COC(=O)c1ccccc1C(=O)N1CCN(c2ccccc2)CC1 | -42.3% |
| Cc1cc(C)cc(OCC(=O)Nc2cc(C)on2)c1 | 15.9% |
| N=c1c2c(ncn1CCN1CCOCC1)Oc1ccc3ccccc3c1C2c1ccccc1 (centres unmarked) | -49.3% |
| O=C(CSc1nnc(-c2ccncc2)o1)Nc1ccccc1C(F)(F)F | -0.412% |
| CCOC(=O)C1CCN(c2c(NCCCN3CCCCC3)c(=O)c2=O)CC1 | 6.88% |
| O=C(NNC(=O)c1ccc(Cl)c([N+](=O)[O-])c1)c1ccncc1 | 13.2% |
| CC(=O)N1c2ccc(S(=O)(=O)N3CCC(C(=O)Nc4cccc(C(F)(F)F)c4)CC3)cc2CC1C (centres unmarked) | 11.7% |
| O=C(O)C(=O)O.O=[N+]([O-])c1ccc(S(=O)(=O)N2CCN(C3CCN(Cc4ccccc4)CC3)CC2)cc1 | -78.2% |
| CC1CC(C)CN(S(=O)(=O)c2ccc(NC(=O)C3CC(=O)N(Cc4ccccc4)C3)cc2)C1 (centres unmarked) | 17.3% |
| Cc1[nH]n(-c2ccccc2)c(=O)c1-c1ccc(Cl)cc1 | 9.3% |
| CCOC(=O)c1cnc(SCc2nc(N)nc(Nc3ccccc3OC)n2)nc1N | -2.39% |
| N#CC(Cc1ccccc1OC(F)F)c1nc2ccccc2[nH]1 (centres unmarked) | -16.2% |
| N#CC(Cc1ccc(OC(F)F)cc1)c1nc2ccccc2[nH]1 (centres unmarked) | -70.1% |
| O=C(/C=C/c1cccc([N+](=O)[O-])c1)NCc1ccco1 | -33% |
| CCOC(=O)N1CCC(N2C(=O)c3ccccc3C2Nc2cc(Cl)c(OC)cc2OC)CC1 (centres unmarked) | -45.5% |
| COc1ccccc1-n1cnnc1SCc1csc(-c2ccccc2)n1 | -20.9% |
| Cc1nnc(SCC(=O)Nc2ccc3c(c2)OCCO3)n1N | 12.4% |
| Cc1cc(N2CCN(c3ccccn3)CC2)n2nc(C)nc2n1 | -51.4% |
| Cc1ccc(CSCC(=O)N(C)CC(=O)Nc2ccc(C)cc2)cc1 | -2.48% |

| SMILES | hERG current change (%, negative = inhibition) at 10uM |
| --- | --- |
| CCOC(=O)C1CCC2(CC1)C(C#N)=C(N)Oc1n[nH]c(C)c12 (centres unmarked) | -14.2% |
| Cc1ccc(S(=O)(=O)N2CCN(C(=O)COC(=O)c3ccccc3Cl)CC2)c(C)c1 | -12.5% |
| COc1ccc(CC(=O)Nc2cc(C)ccn2)cc1 | 6.87% |
| Nc1nc(COC(=O)C2CC(=O)N(CCc3ccccc3)C2)nc(Nc2ccccc2)n1 (centres unmarked) | -52.2% |
| Brc1ccc2c(c1)C(OC1CN3CCC1CC3)c1ccccc1CS2.O=C(O)/C=C\C(=O)O (centres unmarked) | -71.4% |
| CCCCN(CCCC)CCCN1CC(=O)N2[C@@H](Cc3c([nH]c4ccccc34)C2(C)C)C1=O | -73.2% |
| CCN(C(=S)Nc1ccc(C(C)=O)cc1)C1CCCCC1 | 3.5% |
| CC(C)(C)c1ccc(C(=O)Nc2ccc(O)c3c(=O)cc(-c4ccccc4Cl)oc23)cc1 | -3.26% |
| COc1ccc(NC(=S)NCCN2CCC(C)CC2)cc1Cl | -30.5% |
| Cc1cc(SCC(=O)Nc2cccc(S(N)(=O)=O)c2)c(C)cc1Br | 30.8% |
| CCN(CC)CCCN=C1N[C@@H](c2ccccc2)C(C(=O)OC)=C(C)N1CC | 14.6% |
| Cc1cc(NC(=O)CSc2ccc3nnc(CCNS(=O)(=O)c4ccccc4)n3n2)no1 | 15.6% |
| CCc1nn(C(C)C(=O)N2CCN(c3ccccc3)CC2)c(=O)c2cc3occc3n12 (centres unmarked) | -25.3% |
| C#Cc1ccc([C@@H]2C=C(C(=O)NC3CC3)O[C@H](OCc3ccc(CO)cc3)C2)cc1 | -3.96% |
| C[C@@]12CCC=C[C@H]1[C@H](c1ccoc1)N(Cc1ccccc1)C2=O | -8.15% |
| CCCC(=O)Nc1ccc(N2CCCCC2)cc1 | -8.42% |
| COc1ccc(OCc2cc(C(=O)NCc3nc(C)cs3)no2)c(Cl)c1 | -17.2% |
| O=C(NC1CCN(C(=O)Nc2cccc(Cl)c2)CC1)c1ccccc1 | 1.02% |
| CCN1CCCC1CNCc1cccc(OC)c1OCc1ccc(F)cc1.Cl (centres unmarked) | -69.5% |
| CCN1CCN(c2cc(C)c3cc(NC(=S)N4CCCC(C)C4)ccc3n2)CC1 (centres unmarked) | -51.3% |
| Cc1ccc(C(=O)NCCc2nnc3ccc(SCC(=O)N4CCCCC4)nn23)cc1 | 4.02% |
| c1ccn2cc(-c3ccc4c(c3)OCCO4)nc2c1 | 1.08% |
| COc1cccc(N2CC(NC(=O)c3cccc4ccccc34)CC2=O)c1 (centres unmarked) | -6.44% |
